High-throughput results deposited in PubChem by National Center for Advancing Translational Sciences (NCATS).
Compounds with a hit are over-represented: about 13% of the library has one in this group of screens.
CHX counter = affects cycloheximide protein synthesis inhibition readout, counter-screen; AID 2314; actives 12% (n = 300,000); max response, %; cell reporter, cycloheximide protein synthesis inhibition counterscreen; in the data active = max response mostly above about 13%, no sharp cut-off; inactive = mostly below about 14%; also: read at 38.3 µM for the half of the compounds with a filed dose; 0% is about no effect
MARV entry inh = blocks Marburg virus binding to or entry into cells; Marburg virus pseudotyped entry inhibition, cell reporter; Potency, µM (highest dose often 37.8 µM), without a hit: at the highest dose activity change, negative = inhibition, most hits filed as inhibitors; actives 1.8% (n = 300,000); AID 540276; calls by dose curve; tested in HEK293 cells; also: potency is read from the fitted curve at half-maximal effect; % is scaled to controls: 0 for no effect and ±100 for the full control effect
LASV entry inh = blocks Lassa virus binding to or entry into cells; Potency, µM (highest dose often 37.9 µM), inactives show top-dose activity change, negative = inhibition, actives largely listed as inhibitors; actives 1.2% (n = 300,000); Lassa virus pseudotype entry inhibition, cell reporter; AID 540256; calls by dose curve; tested in HEK293 cells; also: potency is read from the fitted curve at half-maximal effect; % is scaled to controls: 0 for no effect and ±100 for the full control effect; nearly all actives have a fitted effect of over 50% in size
Shiga toxin inh = inhibitors of Shiga toxin in Vero cells | actives 9.2% (n = 290,000) | inhibition, % at 38.7 µM | AID 2315 | Vero cells, Shiga toxin protein synthesis inhibition reporter; in the data active = inhibition mostly above about 28%, no sharp cut-off; inactive = mostly below about 43%; also: 0% is about no effect
HCV inhibitor = blocks hepatitis C virus; Huh7.5.1 HCVcc-Cre infection, luciferase reporter, 44 h; Potency, µM (doses to about 41.8 µM), for inactives: at the top dose activity change, negative = inhibition, actives largely listed as inhibitors; actives 3.4% (n = 340,000); active = well fitted inhibition curve with a large enough effect; inconclusive = small, poorly fitted or top-dose-only effect, or another doubt; inactive = no such curve, though single readings can be large or run the other way; also: potency is read from the fitted curve at half-maximal effect; % is scaled to controls: 0 for no effect and ±100 for the full control effect
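1,000 cells/well; 4 h culture; + compound; + HCVcc-Cre (~0.5 moi); 44 h; luciferase substrate, RT 15 min; read 15 sec.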
FMDV inh = blocks foot and mouth disease virus; FMDV antiviral cell-based qHTS; Potency, µM (top dose mostly 57.9 µM), without a hit: top-dose activity change, negative = inhibition, usual class: inhibitors; actives 1.2% (n = 410,000); AID 1159524; calls by dose curve; tested in HEK293T cells; also: read-out not given here; potency is read from the fitted curve at half-maximal effect; % is scaled to controls: 0 for no effect and ±100 for the full control effect; nearly all actives have a fitted effect of over 45% in size
An asterisk follows results filed as active; u = inconclusive; x = no result given; [ ] = remark or other dose.

SMILES	CHX counter	MARV entry inh	LASV entry inh	Shiga toxin inh	HCV inhibitor	FMDV inh
CCNC(=O)NC1(C(=O)Nc2ccc3c(c2)CCC3)CCCCC1	-2	0%[46.1 µM]	6%	-9	7%	9%
O=S(=O)(Nc1ccc(O)cc1)c1cccc2cccnc12	3	x	x	8	7%	10%
COc1cc(NC(=O)c2c(F)c(F)c(F)c(F)c2F)c(OC)cc1Cl	-1	u	-28%	-12	11µM*	u
COC(=O)CC=C[C@@H](C)[C@@H](COc1ccccc1Br)OC	x	12%[14.2 µM]	x	x	x	x
CC1CCCCC1NC(=O)COC(=O)c1cccn1C (stereo not given)	x	x	x	x	6%	7%
CC(=O)NCc1ccc(-c2csc(-c3cccs3)n2)cc1	21*	u	-6%	86*	u	46%
CCOc1ccc(N)cc1	x	x	x	x	22%	-8%
Cc1cccc(NC(=O)CCn2ccnc2C)c1	21*	2%	12%	50*	10%	28%
O=C(Nc1cccc(Cl)c1)c1ccc2c(=O)n3c(nc2c1)CCCCC3	41*	u	u	102*	8.9µM*	-38%
CCOc1ccccc1-n1nnnc1SCC(=O)NC(=O)Nc1ccc2c(c1)OCCO2	13*	u	3%	20	-10%	-24%
CC(=O)c1sc(NC(=O)c2ccc(C)c(C)c2)nc1C	47*	x	x	47*	u	54%
Cc1cc(C)cc(Nc2nc(-c3ccc(S(=O)(=O)N4CCCC4)cc3)cs2)c1	-2	u	u	-10	10µM*	u
Cc1cc(C)c2nc(N3CCC(C(=O)NCc4cccnc4)CC3)sc2c1	21*	x	x	86*	-29%	-1%
CCOC(=O)[C@]12Cc3ccccc3[C@H]1N(Cc1ccccc1)C(=O)c1ccccc12	x	x	x	x	20%	-1%
Cc1ccc(C(=O)Nc2ccc(Cl)cc2C(=O)c2ccccc2)cc1	x	-23%	-17%	x	-4%	0%
COC(=O)c1ccc(NC(=O)COc2ccc(C3C(C#N)=C(N)Oc4c3ccc3ccccc43)cc2OC)cc1 (stereo not given)	8	-27%	u	4	u	-6%
CCCOc1ccc(C(=O)NC(=S)Nc2nc(C)c(C(=O)N(C)C)s2)cc1	-4	0%	5%	-10	u	-10%
COc1ccc(C(=O)NC(CCSC)C(=O)NCc2nnc3ccccn23)cc1 (stereo not given)	x	5%[46.1 µM]	-4%	x	3%	-1%
COc1ccc(/C=N/NC(=O)c2ccc3c(c2)OCCO3)cc1[N+](=O)[O-]	-1	19%	13%	-2	-8%	-5%
CCSc1nc2c(c(=O)n1-c1ccc(F)cc1)SCC2	1	0%	-12%	12	-7%	x
Cc1cc(C)c2nc(N3CCC(C(=O)NCc4ccccn4)CC3)sc2c1	47*	x	x	68	1%	13%
CCOC(=O)c1ccccc1NC(=O)COc1coc(CN2CCc3ccccc32)cc1=O	x	u	-20%	x	u	-26%
Cc1ccc(/C=N/N2C(=O)c3ccccc3NC2c2ccc(C)cc2)cc1 (stereo not given)	82*	u	-26%	96*	-6%	31%
COc1cccc(-c2nc(N3CC(C)CC(C)C3)c3ccccc3n2)c1O (stereo not given)	-4	u	u	13	14µM*	u
CN1c2ccccc2Oc2c(c(=O)n(C)c(=O)n2C)C1c1cccc([N+](=O)[O-])c1 (stereo not given)	-6	u	-27%	-12	3.5µM*	-29%
SMILES	CHX counter	MARV entry inh	LASV entry inh	Shiga toxin inh	HCV inhibitor	FMDV inh
CCN1CCN(Cc2ccc(NC(=O)c3ccc(C)c(NC(=O)c4nccn4C)c3)cc2C(F)(F)F)CC1	6	x	x	-4	-12%	0%
COc1cccc(-c2nc(NC(C)(C)C)c3ccccc3n2)c1O	-2	-27%	u	9	u	25µM*
COc1ccc(C2CC(c3cccs3)=NN2C(=O)CCl)cc1OC (stereo not given)	29*	u	u	42*	u	u
COc1ccc(NC(=O)c2onc(C)c2Cl)cc1	40*	x	x	89*	-11%	45%
Cc1ccc2sc(N(CCCN(C)C)C(=O)c3ccc(S(=O)(=O)N4CCc5ccccc5C4)cc3)nc2c1C	x	u	1%	x	u	-4%
Cc1ccc(OCc2ccc(C(=O)Nc3cc(C)on3)o2)c([N+](=O)[O-])c1	-4	x	x	-11	-21%	-2%
Cc1ccc(Cn2c(NCCc3ccccc3)nc3c2c(=O)n(C)c(=O)n3C)cc1	-4	u	u	-8	4µM*	16µM*
COc1ccccc1CNC(=O)c1cccc(Nc2nc3ccccc3n3nnnc23)c1	x	3%[46.1 µM]	3%[46.1 µM]	x	x	u
O=C(N/N=C/c1cc([N+](=O)[O-])ccc1O)C1CC1	0	x	x	-13	3%	-11%
OCC[C@@H]1C[C@H](O)[C@@H](O)[C@@]2(CCc3ccccc3CO2)O1	0	x	x	3	u	-7%
Cc1ccc2nc(NC(=O)COC(=O)c3ccncc3)sc2c1	35*	u	14%	66*	5%	45%
Cc1ccc(/C=N/n2c(-c3ccc(Cl)cc3)n[nH]c2=S)s1	-2	u	u	-5	5%	37%
CCN(CC)S(=O)(=O)c1ccc(C)c(NC(=O)CNc2cccc(S(=O)(=O)N3CCCC3)c2)c1	x	-21%	-28%[46.1 µM]	x	10µM*	u
Cc1ccc(C)c(NC(=O)CSc2cccc3cccnc23)c1	-1	-4%	4%	-8	1%	-16%
Nc1ccc(C(=O)N/N=C/c2cn(Cc3ccccc3F)c3ccccc23)cc1	19*	-15%[46.1 µM]	u	33*	u	6%
COc1cccc(-c2cc(C(=O)NCC3CCCO3)c3cc(C)cc(C)c3n2)c1 (stereo not given)	12*	-15%	u	15	u	7%
CCN(CC)S(=O)(=O)c1ccc2oc(SCC(=O)Nc3cc(C)on3)nc2c1	x	u	u	x	6.3µM*	-3%
c1ncc(-c2ccc3c(c2)OCO3)c(NCCc2cnc[nH]2)n1	x	x	x	x	x	-17%
O=C(CCNS(=O)(=O)c1cccc2nsnc12)NCc1cccs1	-4	8%	-3%	-10	-1%	11%
Cc1cc(C)c2nc(NCc3ccccc3O)sc2c1	22*	x	x	114*	u	41%
CC(C)CNC(=O)c1ccc(Cl)c(NC(=O)COc2ccccc2)c1	-2	x	x	-1	x	x
COc1ccccc1NS(=O)(=O)c1ccc(NC(=O)c2nc3nc(C)cc(C(F)F)n3n2)cc1	0	-1%	-13%	-11	-8%	-3%
Cc1ccc(-c2nnc(SCc3ccccc3)o2)cc1	x	x	25%[46.1 µM]	x	x	24%
O=C(O)c1cccc(S(=O)(=O)N2CCc3ccccc3C2)c1	8	0%	-1%	-11	10%	-11%
Cc1nn(-c2ccccc2)c(N)c1-c1ccccc1	38*	u	u	64*	1%	19%
Cc1cc(C)c(S(=O)(=O)NCc2cn3ccccc3n2)c(C)c1	8	x	x	-5	9%	-29%
O=C(Nc1ccc(Cl)c(Cl)c1)OCc1cncs1	39*	7%	-6%	42*	-20%	-4%
CC(NC(=O)c1ccccc1NC(=O)c1ccco1)C(=O)O (stereo not given)	76*	u	0%	138*	3%	8%
